Data on 101 compounds can be found in PubChem BioAssay AID598 (SRMLSC, 2007).

Structures are written as SMILES. Among all 85,000 compounds or so, about 5,100 (6%) were called active. The list comes from a sample in which actives are over-represented; it also holds similar structures and randomly drawn compounds. Values without a mark were called inactive.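 The calls were made as follows: active = viability at or below 40%; inactive = viability above 40%.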

This test is described as follows: H69AR cell viability reduction – human, 86K library, primary screen (AID 598).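 Also: multidrug resistant small cell line overexpressing MRP-1 efflux transporter; 100% = mean luminescence of untreated control wells.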 The note with it: H69AR lung tumor viability, ATP luminescence, 72 h; at 10 µM; hits give low values.
For the compound `CNc1nc(SC)nc(N(C#N)CC(=O)OC)n1`, the viability is 92.4%.
The same measure for `CCOc1cc(NC(=O)c2ccco2)c(OCC)cc1NC(=O)COc1ccccc1`: 91.9%.
The same measure for `Cc1nn(C)cc1CNC(=O)Nc1ccc(Cl)cc1`: 90.8%; for `Cc1ccc(OCC(O)CN2CCN(CC(O)COc3ccc(C)cc3Cl)CC2)c(Cl)c1` (stereo unspecified): 1.96% (active); for `CCCCOc1ccc(CSC(=N)N)cc1[N+](=O)[O-]`: 5.08% (active).
In the case of `CS(=O)(=O)n1nc(-c2ccccc2)nc1NCc1ccco1`, the viability is 96.7%.
For `COc1ccccc1-n1nnnc1S(=O)(=O)Cc1ccc(Cl)cc1`, the viability is 1.36% (active).
Regarding `O=C1NC(Nc2nc3ccccc3s2)(C(F)(F)F)C(=O)N1C1CCCCC1` (stereo unspecified), the viability is 13.4% (active).
The same measure for `COc1cccc(NC(=O)CN2CCN(c3nc(-c4cccc(OC)c4)cs3)CC2)c1`: 93.2%; for `CCN(CC(=O)NCc1cccs1)c1nnnn1-c1ccccc1`: 14% (active); for `Cc1nnc(SC(C)C(=O)Nc2ccc(S(=O)(=O)NC3CCCCC3)cc2)s1` (stereo unspecified): 90.2%.
To `O=C(CSc1nc2cccnc2n1Cc1ccccc1)N1CCc2ccccc21` belongs 70.1%.
Take `Cn1c(=O)c2c(ncn2CC(COCc2ccccc2Cl)OCc2ccccc2Cl)n(C)c1=O` (stereo unspecified): the viability is 77.7%.
The same measure for `CCCc1[nH]nc2c1C(c1ccc(OC)c(Cn3nc(C)c(Br)c3C)c1)C(C#N)=C(N)O2` (stereo unspecified): 87.4%; for `CC(C)c1ccc(NC(=O)NC2CCCCC2)cc1`: 25.6% (active).
Turning to `Cc1cc(C)c2c(n1)nn1c(-n3ccnc3)cc(C)nc21`, the viability is 74.5%.
As to `COc1ccc(/C(O)=C2\C(=O)C(=O)N(Cc3ccco3)C2c2ccc(OC)cc2OC)cc1` (stereo unspecified), the viability is 97.1%.
The same measure for `CC1(C)CCCC2=C1CC1C(=O)N(c3ccccc3)C(=O)C1C2` (stereo unspecified): 84%; for `Cc1ccc(Cn2ccc(NC(=O)c3cc(C(C)C)on3)n2)cc1`: 95%; for `CSc1nc(-c2ccco2)nn1C(=O)CCc1ccccc1`: 94.3%.
`COc1ccc(-n2nnnc2SCC(=O)Nc2ccccc2)cc1`: the viability was 103%.
On to `CCCOn1c(-n2nc(C)cc2C)nc2ccccc2c1=O`, for which the viability is 93.8%.
In the case of `CCOC(=O)c1ccc2c(c1)nc(SCC(=O)NC(C)C)n2CC`, the viability was 84%.
To `O=C(Cn1cnc2ccccc2c1=O)NCC1COc2ccccc2O1` (stereo unspecified) belongs 104%.
The same measure for `CCn1nccc1C(=O)Nc1ccc(Cl)c(Cl)c1`: 77%.
The same measure for `Nc1nonc1-c1nc2ccccc2n1CCC(=O)O`: 109%; for `COc1ccc(-c2nnco2)cc1OC`: 107%.
For the compound `CCCc1[nH]nc2c1C(c1ccc(OC(=O)c3ccco3)cc1)C(C#N)=C(N)O2` (stereo unspecified), the viability is 97.7%.
The same measure for `N=c1c2c(-c3ccccc3)c(-c3ccccc3)n(Cc3ccccc3)c2ncn1CCCO`: 0.82% (active); for `Nc1nonc1-c1nc2ccccc2n1Cc1ccc(F)cc1`: 18.4% (active).
In the case of `COc1ccc(CCNS(=O)(=O)c2ccc(Cl)s2)cc1OC`, the viability was 93%.
`Cc1ccc(-n2c(CNc3ccc(F)cc3)nnc2SCC(=O)N2CCOCC2)cc1`: the viability was 92%.
As for `CCN(CC(=O)NC1CCS(=O)(=O)C1)c1nc(-c2cccnc2)nc2ccccc12` (stereo unspecified), the viability was 89.7%.
Take `COc1ccc(N2CCN(C(c3cc4ccc(C)cc4[nH]c3=O)c3nnnn3C3CCCC3)CC2)cc1` (stereo unspecified): the viability was 86.9%.
To `Cc1cc(C(=O)Nc2ccccc2N2CCOCC2)c2ccccc2n1` belongs 67.9%.
The same measure for `COc1ccc(C)cc1NC(=O)CCS(=O)(=O)c1cccc2nonc12`: 89%; for `O=c1[nH][nH]c(C(F)(F)F)c1C=NCc1ccccc1Cl`: 81.2%.
`O=S(=O)(N1CCCCC1)N1CCNCC1`: the viability is 100%.
To `CCOC(=O)c1cc2c(ccn2C)n1CC(=O)N1CCC(C)CC1` belongs 88.5%.
The same measure for `CCCCNC(=O)C1(c2ccc(OC)cc2)CCOCC1`: 93.8%.
The same measure for `CCN(c1ccccc1)S(=O)(=O)c1cccc(C(=O)O)c1`: 103%; for `COC(=O)Nc1nc2ccc(Sc3ccccc3)cc2[nH]1`: 17.5% (active).
With `CCN1C(=O)/C(=C\N2CCOCC2)SC1=S`, the viability was 86.2%.
For `COc1ccccc1N1CCN(C(=O)c2cc3c(-c4ccc(Cl)cc4)nn(C)c3s2)CC1`, the viability is 79.4%.
Consider `Cc1ccc(CNC(=O)COc2ccc(S(=O)(=O)NC(C)C)cc2)cc1`, for which the viability was 98.1%.
To `COCCn1c(-c2ccc(OC)c(OC)c2)nc2ccccc21` belongs 92.7%; to `COc1ccc(C(=O)Nc2nc(-c3ccc(S(=O)(=O)N4CCOCC4)cc3)cs2)cc1`, 58%.
To `Cc1cc(C)c2c(n1)nn1c(N3CCN(c4cccc(Cl)c4)CC3)cc(C)nc21` belongs 17.6% (active).
The same measure for `Cc1cc(Cl)c(S(=O)(=O)N(C)C)cc1OCC(N)=O`: 96%; for `O=C(c1ccc(Cl)c(Cl)c1)N1CCCC1`: 95.3%.
As to `O=C(Nc1ccc(F)c(Cl)c1)C1CCN(S(=O)(=O)c2cccnc2)CC1`, the viability is 71.8%.
For `Cc1cccc(C(=O)Nc2ccccc2N2CCN(c3ccc(F)cc3)CC2)c1`, the viability is 89.6%.
To `O=C(COc1cc(Cl)c(Cl)cc1Cl)NC(=O)NC1CCCC1` belongs 90.7%.
With `CCOc1cc(N2CCOCC2)c(OCC)cc1NC(=O)COC(=O)[C@H](Cc1c[nH]c2ccccc12)NC(C)=O`, the viability was 71.8%.
The same measure for `CCCCNC(=O)CCNC(=O)c1ccc(C(C)(C)C)cc1`: 102%; for `CCn1c(SCC(=O)Nc2nc(C)cs2)nnc1C(C)NC(=O)c1ccccc1` (stereo unspecified): 88.1%.
The same measure for `CCOCCCNC(=O)C(NC(=O)CNC(=O)c1ccccc1)c1ccc(C)cc1` (stereo unspecified): 101%; for `COc1ccc(C(C#N)N2N=C(C)CC2(C)C)cc1` (stereo unspecified): 104%.
To `Cc1ccc(-c2noc(CSc3nnnn3-c3ccccc3)n2)cc1` belongs 86.2%.
As for `CCCCCCc1cc2cc(-c3nnc(-c4ccccc4)o3)c(=O)oc2cc1O`, the viability is 9.42% (active).
To `Cc1nc2ccccc2c(=O)n1CCCn1ccnc1` belongs 99%; to `CCCn1nnc(NC(=O)COc2ccc(CC)cc2)n1`, 95.5%; to `CC(O)CN(Cc1ccc(Cl)cc1)CC(C)O` (stereo unspecified), 100%.
As to `COC(=O)c1ccccc1NC(=O)Cn1nc(C(F)(F)F)c2c1CCC2`, the viability is 84.3%.
To `COCCNS(=O)(=O)c1cc(Br)ccc1OC` belongs 106%; to `Clc1cccc(N=C2NN=C(c3ccc4c(c3)OCCO4)CS2)c1`, 1.44% (active); to `CCCCOC(=O)Cn1c(=N)n(CCN(CC)CC)c2ccccc21`, 91.2%.
The same measure for `Cc1nc(NC(=O)C2CCCCC2)sc1C`: 91.5%; for `CCN(CC)C(=O)CSc1ncnc2c1cnn2-c1ccccc1`: 86.5%.
Regarding `CC1Cc2ccccc2N1C(=O)CSc1nnc(-c2ccc(S(=O)(=O)N3CCCCC3)cc2)o1` (stereo unspecified), the viability is 29.4% (active).
To `COc1ccc(C(=O)N2CC3(C)CC2CC(C)(C)C3)cc1OC` (stereo unspecified) belongs 88.7%; to `CC(C)CCSc1ncnc2c1oc1nc3c(cc12)COC(C)(C)C3`, 68.6%; to `CCC(C)NC(=O)C1CCCN(C(=O)NC2CCCCC2)C1` (stereo unspecified), 94.6%.
Regarding `C=CCc1ccc(OCCOc2cccc(/C=N/n3cnnc3)c2)c(OC)c1`, the viability was 80.3%.
The same measure for `COc1ccc(S(=O)(=O)N/N=C\c2ccc(OC)c(COc3ccc(C)cc3[N+](=O)[O-])c2)cc1`: 29.6% (active); for `CC(C)OC(=O)CN1C(=O)c2ccccc2C1=O`: 98%.
To `CC(C)n1c(C(O)c2ccccc2)nc2ccccc21` (stereo unspecified) belongs 104%; to `CCOc1ccccc1C(=O)NCc1ccco1`, 74.1%; to `COc1ccccc1-c1c(C)nn2c(C)c(C(C)=O)cnc12`, 89.8%.
With `COc1cc(OC)c(-n2c(C)cc(C=O)c2C)cc1Cl`, the viability is 104%.
The same measure for `O=C(CN1CCN(c2ncc(C(F)(F)F)cc2Cl)CC1)Nc1ccc2c(c1)OCO2`: 105%.
The same measure for `Nc1c(-c2ccc(F)cc2)cnn1C1CCS(=O)(=O)C1` (stereo unspecified): 98%; for `CCOc1ncccc1C(=O)OCc1cn2cc(Cl)ccc2n1`: 35.2% (active).
To `Cc1ccc(-n2c(SCC(=O)Nc3ccc4c(c3)OCO4)nnc2-c2ccccn2)cc1` belongs 65.9%.
As to `CCc1ccc(NC(=O)CN2C(=O)CSC2=O)cc1`, the viability was 93%.
For `COC(=O)CSc1nc2c(c(C3CC=CCC3)c1C#N)CCC2` (stereo unspecified), the viability was 65.3%.
To `O=C(CSc1nnc(-c2cccs2)n1Cc1ccccc1)N1CCc2ccccc2C1` belongs 29.9% (active).
To `CCCC(C)C(=O)Nc1ccc(NC(C)=O)cc1` (stereo unspecified) belongs 103%; to `Cn1nc(-c2ccccc2)c(-c2nc(-c3ccc(Cl)cc3)no2)c1Cl`, 34.3% (active); to `CCSc1ccccc1C(=O)NCc1ccc(OC)cc1`, 92.6%.
As for `CC(=O)c1cccc(NC(=O)N2CCCC2C(=O)NCCc2ccccc2)c1` (stereo unspecified), the viability was 91.7%.
As for `Cn1c(SCC(=O)NC2CCCCC2)nnc1-c1cc2ccccc2o1`, the viability was 91%.
To `Cn1c(CCN2CCCCCC2)nc2cc(NC(=O)Nc3ccccc3)ccc21` belongs 9.15% (active).
In the case of `Cc1ccc(Nc2nc(CSc3nnnn3-c3ccccc3)cc(=O)[nH]2)cc1`, the viability was 23.1% (active).
As for `CCOn1c(SC(C)C)nc2ccccc2c1=O`, the viability was 103%.
Take `COc1cccc(OCCOc2cccc(/C=N/n3cnnc3)c2)c1`: the viability was 84.3%.
The same measure for `O=C(CN1CCCCC1)N1c2ccccc2Sc2ccc(C(F)(F)F)cc21`: 86.8%; for `CCOC(=O)C1=C(C)NC(SC)=NC1c1ccccc1` (stereo unspecified): 83.7%; for `O=C(Nc1cc2ccccc2oc1=O)C1CCCCC1`: 98.1%.
On to `O=C(Cn1nc(C(F)(F)F)c2c1CCC2)NCc1ccc(F)cc1`, for which the viability is 104%.
For `COc1ccc(C(=O)NN(C)c2nc(-c3ccccc3)cc(C)c2S(C)(=O)=O)cc1`, the viability is 85%.
